Most compounds without a hit are left out; they make up all but 12% or so of the library.
G9a block: blocks human histone lysine methyltransferase G9a. G9a H3K9 monomethylation, AlphaScreen, 2 h. 350,000 tested, 8.8% active. Potency, µM (series often up to 102 µM), for inactives: at the top dose activity, negative = inhibition, actives largely listed as inhibitors; note: potency is the fitted concentration of half-maximal effect; % is set by controls: 0 for no effect and ±100 for the full control effect; nearly all actives have a fitted effect of over 75% in size
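Methyltransferase reactions run at room temperature for 2 h (20 nM enzyme, 500 nM biotin-H3K9 peptide, 20 uM SAM) after a 15 min compound preincubation; product detected by AlphaScreen beads and anti-H3K9me1 antibody.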
PI5P4Ka inh: blocks human PI5P4K alpha kinase activity; 330,000 tested, 1.2% active; max response, %; PI5P4Kalpha enzyme, ADP-Glo luminescence, 60 min; active compounds read low; active = max response of -50% or lower; inconclusive = between -30% and -50%; inactive = -30% or higher; note: value at the top dose of about 77 µM; % is set by controls: 0 for no effect and ±100 for the full control effect
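Reactions run in 0.038 M HEPES pH 7.4, 0.28 mM EGTA, 0.1% CHAPS and 5% DMSO, with PI5P4Kalpha, substrate, compound and 5 microM ATP final, one hour at room temperature. Readout is ADP-Glo luminescence.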
HP1b chromo inh: HP1-beta chromodomain-methylated histone interaction inhibition | 390,000 tested, 0.56% active | Potency, µM (doses to about 114 µM), for inactives: at the highest dose activity change, negative = inhibition, usual class: inhibitors | AlphaScreen HP1-beta / biotin-H3K9me3 peptide binding; note: potency is the fitted concentration of half-maximal effect; nearly all actives have a fitted effect of over 70% in size
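HP1-beta protein (50 nM final) preincubated 30 min at room temperature with biotinylated H3(1-18)K9me3 peptide (50 nM) in PBS pH 7.4, 0.01% Tween-20, then compound added for 30 min. AlphaScreen streptavidin donor/nickel chelate acceptor beads (10 ug/mL final), 30 min dark, luminescence read.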
BAZ2B inh: inhibitors of human BAZ2B bromodomain; AlphaScreen BAZ2B-H3K14Ac peptide displacement; Potency, µM (doses to about 114 µM), without a hit: top-dose activity change, negative = inhibition, actives largely listed as inhibitors; 360,000 tested, 4.4% active; AID 504333; note: potency is the fitted concentration of half-maximal effect; % is set by controls: 0 for no effect and ±100 for the full control effect; nearly all actives have a fitted effect of over 60% in size
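Compounds, titrated to a top concentration of 110 uM, were incubated 30 min at room temperature with preformed BAZ2B/acetyl-K14 H3 peptide complex (50 nM each). Proximity signal was measured by AlphaScreen after 20 min with beads.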
PLK1 PBD inh: inhibitors of human PLK1 polo-box domain binding | Plk1 PBD binding of FITC phosphopeptide, fluorescence polarization | Potency, µM, for the others: max response, negative = inhibition, actives largely listed as inhibitors | 360,000 tested, 2.8% active | AID 720504; note: potency is the fitted concentration of half-maximal effect; series mostly up to about 57 µM; % is set by controls: 0 for no effect and ±100 for the full control effect; nearly all actives have a fitted effect of over 65% in size
JMJD2A Tudor: JMJD2A Tudor domain (human) inhibition | AlphaScreen JMJD2A-Tudor / H3K4me3 peptide binding | Potency, µM (series often up to 114 µM), inactives show top-dose activity change, negative = inhibition, usual class: inhibitors | O75164 | 390,000 tested, 4.4% active; note: potency is the fitted concentration of half-maximal effect; % is set by controls: 0 for no effect and ±100 for the full control effect; nearly all actives have a fitted effect of over 50% in size
Target sequence (O75164 whole entry, looked up, the tested form may be a part): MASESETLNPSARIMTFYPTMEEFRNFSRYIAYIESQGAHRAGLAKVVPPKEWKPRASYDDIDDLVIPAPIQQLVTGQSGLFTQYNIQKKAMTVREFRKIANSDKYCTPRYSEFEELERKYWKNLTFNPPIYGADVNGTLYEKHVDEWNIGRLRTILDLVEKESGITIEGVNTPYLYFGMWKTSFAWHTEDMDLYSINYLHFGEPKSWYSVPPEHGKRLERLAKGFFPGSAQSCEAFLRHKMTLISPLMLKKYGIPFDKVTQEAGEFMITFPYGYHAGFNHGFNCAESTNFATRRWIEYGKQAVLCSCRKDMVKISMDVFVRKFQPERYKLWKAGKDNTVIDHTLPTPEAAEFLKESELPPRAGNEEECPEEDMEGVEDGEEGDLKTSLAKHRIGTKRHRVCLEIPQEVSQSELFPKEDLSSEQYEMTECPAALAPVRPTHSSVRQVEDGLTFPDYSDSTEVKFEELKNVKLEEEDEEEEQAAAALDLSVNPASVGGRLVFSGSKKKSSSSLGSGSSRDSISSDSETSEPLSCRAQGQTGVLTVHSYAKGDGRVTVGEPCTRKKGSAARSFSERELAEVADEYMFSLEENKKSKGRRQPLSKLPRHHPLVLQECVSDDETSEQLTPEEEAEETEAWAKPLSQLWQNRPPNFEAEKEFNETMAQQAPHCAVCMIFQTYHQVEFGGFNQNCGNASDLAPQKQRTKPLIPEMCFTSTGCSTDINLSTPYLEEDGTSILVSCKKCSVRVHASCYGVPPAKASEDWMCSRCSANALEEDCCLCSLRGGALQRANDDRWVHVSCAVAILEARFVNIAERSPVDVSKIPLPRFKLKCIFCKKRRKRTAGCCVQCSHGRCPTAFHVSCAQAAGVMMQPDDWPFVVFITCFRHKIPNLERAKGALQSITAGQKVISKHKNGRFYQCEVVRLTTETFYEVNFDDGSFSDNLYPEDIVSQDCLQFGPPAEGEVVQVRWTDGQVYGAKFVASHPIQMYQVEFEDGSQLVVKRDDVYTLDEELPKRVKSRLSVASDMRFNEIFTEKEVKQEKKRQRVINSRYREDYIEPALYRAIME
* hit, by the source's call; u = inconclusive; x = no result shown; [ ] = remark or other dose. Unless noted, calls come from the whole dose curve; as a rule, active = well fitted curve in the direction sought with a large enough effect; inconclusive = small, poorly fitted or top-dose-only effect, or another doubt; inactive = no such curve, though single readings can be large; an effect the other way counts as inactive or inconclusive.

SMILES	G9a block	PI5P4Ka inh	HP1b chromo inh	BAZ2B inh	PLK1 PBD inh	JMJD2A Tudor
CC(C)OC(=O)CC(=O)CSc1nc2c(cc1C#N)CCC2	45µM*	0	55%	-17%	-4%	2%
CCc1c(C)nc2cc(-c3ccc(OC)c(OC)c3)nn2c1NCC1CC1	56µM*	-8	-9%	-37%	1%	u
Cc1cc2occ(CC(=O)N(C)CC(=O)Nc3ccccc3C(F)(F)F)c2cc1C	-5%[2.33 µM]	4	24%	5%	-6%	-19%
Cc1c(F)cccc1NC(=O)C1CCCN1S(=O)(=O)c1ccc(F)cc1 (stereo not drawn)	2%[59 µM]	x	39%	-22%	x	-6%
O=C(NC(=S)Nc1ccc(CN2CCOCC2)cc1)c1ccc([N+](=O)[O-])cc1	u	-4	3%	-36%	u	-30%
Clc1ccc(N=c2ssnc2Cl)nc1	-3%	-23	-11%	-34%	0.95µM*	-28%
COc1cc(NC(=O)C2CCN(S(=O)(=O)c3c(C)noc3/C=C/c3cccs3)CC2)cc(OC)c1	-8%[59 µM]	x	12%	x	x	-16%
COC(=O)C(C)N1C(=O)S/C(=C\c2cc(C)n(-c3ccccn3)c2C)C1=O (stereo not drawn)	56µM*	-7	0%	u	-7%	u
CNC(=O)C1CCC(Cn2c(=O)[nH]c3ccsc3c2=O)CC1 (stereo not drawn)	-6%[59 µM]	x	14%	-33%	x	-13%
O=[N+]([O-])c1cccc(-c2n[nH]c(=S)n2-c2ccccc2)c1	2.2µM*	-3	1%	-5%	-14%	22µM*
COc1ccccc1-n1c(-c2ccccc2)n[nH]c1=S	x	-20	12%	-24%	-6%	2.8µM*
Cc1ccc(C)c(CSC2=NC(C)(C)Nc3ccccc32)c1	74%[59 µM]	x	239%	101%[57.1 µM]	x	122%
COCCCN1C(=O)C(O)=C(C(C)=O)C1c1cccc(F)c1 (stereo not drawn)	50µM*	-2	11%	u	3%	u
COc1ccc(S(=O)(=O)NCC2CCC(C(=O)NCc3ccco3)CC2)cc1 (stereo not drawn)	-4%	-28	-17%	6%	11µM*	-23%[11.4 µM]
CC(C)Cn1c(/C=C/c2ccco2)nc2ccccc21	7.9µM*	u	8%	-35%	-20%	-16%
COc1ccc(-c2csc(NC(=O)C3=COCCO3)n2)cc1OC	56µM*	3	7%	u	-21%	-23%
Cc1ccn2c(=O)nc(SCC(=O)c3ccccc3)nc2c1	u	-62*	25%	-29%	-11%	-32%
CC(C)(C)c1ccc(-c2n[nH]c(=S)n2-c2ccccc2)cc1	2.8µM*	2	49%	12%	-26%	-20%
Cc1ccsc1/C=C1/C(=O)NN(c2ccccc2)C1=O	-19%[59 µM]	-16	-17%	u	-21%	u
COc1cc(NC(=O)COC(C)=O)c(C)cc1[N+](=O)[O-]	2%[59 µM]	-1	27%	-6%	27µM*	-23%
CC(C)CN(Cc1c(O)ccc2ccccc12)CC(C)C	x	-3	14%	u	u	-15%
CCSc1nnc(NC(=O)CSc2nc(C)cc(C)n2)s1	-1%[59 µM]	4	53%	2%	-6%	-4%
COc1ccc(S(=O)(=O)N2CCN(c3nc(-c4ccccc4)nc4ccccc34)CC2)cc1	x	x	16%	x	x	u
CS(=O)(=O)c1cccc(C(=O)Nc2cccc(S(=O)(=O)N3CCCC3)c2)c1	u	2	14%	2%	1%	-7%
CC(C)c1ccc(Nc2nnc(SCC(=O)Nc3ncc(S(=O)(=O)c4ccc([N+](=O)[O-])cc4)s3)s2)cc1	35µM*	u	14%	-20%	42µM*	-14%
O=C(CSc1nc2c([nH]c3ccccc32)c(=O)n1-c1ccccc1F)Nc1ccccc1C(F)(F)F	5%[59 µM]	x	10%[57 µM]	-15%	x	-29%
CCC(Sc1nc2ccccc2c2nc(CCc3c(C)n[nH]c3C)nn12)C(=O)Nc1ccc(OC)cc1 (stereo not drawn)	0%[59 µM]	x	21%	-11%	x	-18%
